Measured values from the supplement of paper PMC12819154, “High-throughput peptide-centric local stability assay extends protein–ligand identification to membrane proteins, tissues and bacteria” (Nature Structural & Molecular Biology, 2025).

The targets below were run with Nc1ncnc2c1ncn2[C@@H]1O[C@H](COP(=O)(O)OP(=O)(O)OP(=O)(O)O)[C@@H](O)[C@H]1O [adenosine 5'-triphosphate] (assay: log2 fold change of tryptic peptide abundance, ligand vs vehicle (limited proteolysis) (log2 ratio); higher = more trypsin-susceptible (destabilized)). Conditions: ligand concentration: 5 mM; sample: E. coli desalted lysate; replicate design: treated before aliquoting.
Experimental: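 HT-PELSA: desalted E. coli K-12 BW25113 lysate (with 12 mM MgCl2) incubated with 5 mM ATP (pH 7) or water for 30 min at 25 C, then a 4 min trypsin pulse at 22 C. Peptides were quantified by DIA-MS (4 replicates). Value is the peptide log2 fold change (treated/control); negative = stabilized. Scale: negative = ligand-stabilized region.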
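Note: lysate desalted by size exclusion to strip endogenous ATP, peptide intensities built from DIA-NN precursor signals, and peptides missing any value discarded before comparison.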

| Target | log2 fold change |
| --- | --- |
| UniProt P31455 (peptide sequence: AYPGLVNVPR, peptide start residue: 290) | -1.05 |
| UniProt Q46857 (peptide sequence: DLADKYGK, peptide start residue: 204) | -0.885 |
| UniProt P0ACP7 (peptide sequence: TRFVAEETR, peptide start residue: 25) | 1.38 |
| UniProt P77171 (peptide sequence: GRQGAQLTLPGEQFLTHAVR, peptide start residue: 61) | 0.909 |
| UniProt P77721 (peptide sequence: VVSTGGELNK, peptide start residue: 138) | -0.442 |
| UniProt P37344 (peptide sequence: ETLLNYR, peptide start residue: 215) | -1.98 |
| UniProt P26612 (peptide sequence: TIHLGENYGNK, peptide start residue: 446) | 0.945 |
| UniProt P0ACW6 (peptide sequence: FMSLFDKHNK, peptide start residue: 19) | -0.425 |
| UniProt P28630 (peptide sequence: LSLLWPDGK, peptide start residue: 188) | -0.437 |
| UniProt P13857 (peptide sequence: TVQGNVMLHQR, peptide start residue: 54) | -0.406 |
| UniProt P04825 (peptide sequence: GLENLSGDLYEK, peptide start residue: 853) | -0.937 |
| UniProt P76206 (peptide sequence: FEFGPGVR, peptide start residue: 152) | 1.15 |
| UniProt P37349 (peptide sequence: LIAKGPEAEEALIAFR, peptide start residue: 217) | 0.492 |
| UniProt P39410 (peptide sequence: HIAQEMPEKIR, peptide start residue: 422) | -1.96 |
| UniProt P76187 (peptide sequence: HFGVSNFTPAQFALLQSR, peptide start residue: 154) | -0.944 |
| UniProt P46144 (peptide sequence: RVWATAQK, peptide start residue: 32) | -1.44 |
| UniProt P76116 (peptide sequence: NEAYVTHR, peptide start residue: 284) | -0.872 |
| UniProt P0AFZ1 (peptide sequence: NELEDLLEK, peptide start residue: 6) | 0.67 |
| UniProt P08390 (peptide sequence: AVDALAGQSAK, peptide start residue: 168) | 0.237 |
| UniProt P32131 (peptide sequence: QQHKADQYLDALEQEIVHR, peptide start residue: 78) | 1.02 |

| Target | log2 fold change |
| --- | --- |
| UniProt P0AB77 (peptide sequence: AGMDSHGFGMASVR, peptide start residue: 67) | -0.449 |
| UniProt P76594 (peptide sequence: SEVQGVMLYLR, peptide start residue: 533) | -2.33 |
| UniProt P27249 (peptide sequence: VEDLFIIATADRR, peptide start residue: 854) | 0.328 |
| UniProt P25516 (peptide sequence: KTLGLTGEEK, peptide start residue: 823) | -0.721 |
| UniProt P0A959 (peptide sequence: QGWMVLNGPKKHAK, peptide start residue: 249) | 1.18 |
| UniProt P37773 (peptide sequence: IIAVLEPRSNTMK, peptide start residue: 354) | 1.55 |
| UniProt P24182 (peptide sequence: LMGDKVSAIAAMKK, peptide start residue: 112) | -1.24 |
| UniProt P25742 (peptide sequence: SFTHLAPIHGTHIVER, peptide start residue: 116) | -1.07 |
| UniProt P14375 (peptide sequence: LNVVAIEVPSLR, peptide start residue: 302) | -1.45 |
| UniProt P39359 (peptide sequence: EGDLATAATLNKK, peptide start residue: 229) | -1.33 |
| UniProt P76268 (peptide sequence: ALQNVDLIR, peptide start residue: 83) | 0.371 |
| UniProt P36683 (peptide sequence: EALGLPHSDVFR, peptide start residue: 359) | 0.334 |
| UniProt P75838 (peptide sequence: GICGLPFTR, peptide start residue: 152) | -2.31 |
| UniProt P0AFI5 (peptide sequence: YTHFADASR, peptide start residue: 264) | -0.35 |
| UniProt P14081 (peptide sequence: EHLLQLPER, peptide start residue: 159) | -1.29 |
| UniProt P61887 (peptide sequence: FGVVEFDDNFR, peptide start residue: 143) | -0.44 |
| UniProt P06720 (peptide sequence: CVEQLANWHKELEEYKK, peptide start residue: 299) | -1.1 |
| UniProt P36929 (peptide sequence: VYDNLKR, peptide start residue: 286) | -1.2 |
| UniProt P08660 (peptide sequence: RNQTLLTLHSLNMLHSR, peptide start residue: 306) | -0.461 |
| UniProt P39399 (peptide sequence: AAGVSPVVVR, peptide start residue: 118) | 0.3 |
